The whole screen tested about 400,000 compounds, of which about 13,000 (3.2%) were called active. Inconclusive results (about 18%) are left out. For the sample, actives were picked, then their nearest neighbours and some compounds at random. Values without a mark were called inactive. Calls come from the whole dose curve; as a rule, active = well fitted cell-killing curve with a large enough effect; inconclusive = small, poorly fitted or top-dose-only effect, or effect the other way; inactive = flat fitted curve, though single readings scatter.
% is set by controls: 0 for no effect and ±100 for the full control effect; potency is the fitted concentration of half-maximal effect.

This assay in a line: qHTS assay for MDR1-selective chemotherapeutics: Primary screen using the drug-selected MDR subline cells KB-V1. Note: nearly all actives have a fitted effect of over 60% in size. The settings on record: KB-V1 MDR cells viability, CellTiter-Glo, 72 h; series mostly up to 46.1 µM; activity change, negative = cytotoxicity: at the top concentration. An outline of the steps: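 In this primary screen, KB-V1 cells overexpressing P-gp are incubated with library compounds (lowest to highest concentration) for 72 h at 37 degrees C before a luminescent ATP viability read.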
On the technique in general: Quantitative high-throughput screening tests each substance at several concentrations.
As for `Cc1ccc(S(=O)(=O)NCc2nc3ccccc3c(=O)n2N)cc1`, the “activity change, negative = cytotoxicity” value was 4.72%.
As for `Cc1ccc(S(=O)(=O)N(C)CC(=O)NCC(c2ccc(F)cc2)N2CCOCC2)cc1` (centres undefined), the “activity change, negative = cytotoxicity” value was -1.34%.
As to `Cc1ccc(OCCC(=O)OCC(=O)N2c3ccccc3NC(=O)C2(C)C)cc1`, the “activity change, negative = cytotoxicity” value was 6.74%.
With `CCc1ccccc1N1CN(Cc2ccco2)CNC1=S`, the “activity change, negative = cytotoxicity” value is -5.41%.
On to `CCc1cc(=O)oc2cc(OCC(=O)N3CCCc4ccccc43)ccc12`, for which the “activity change, negative = cytotoxicity” value is -23.3%.
On to `Cc1nn(CC(=O)NCCc2ccccc2)c(=O)c2c1sc1ccccc12`, for which the “activity change, negative = cytotoxicity” value is -11.2%.
Consider `CCn1ncc(C2=NOC(C(=O)N3CCN(c4ccccc4)CC3)C2)c1C` (centres undefined), for which the “activity change, negative = cytotoxicity” value was -4.05%.
As to `COc1ccc(C(=O)NCC2CCCO2)cc1S(=O)(=O)NCc1ccc(Cl)cc1` (centres undefined), the “activity change, negative = cytotoxicity” value was -13.3%.
Turning to `Cc1ccc(S(=O)(=O)Oc2ccc(/C=N/NC(=O)c3ccncc3)cc2)cc1`, the “activity change, negative = cytotoxicity” value was -2.26%.
With `COc1ccc(CC(=O)NC(C)c2ccc(Cl)c(Cl)c2)cc1S(=O)(=O)N1CCOCC1` (centres undefined), the Potency is 23.1 µM (active).
The same measure, in the same setting: the result for `CN1CCN(C2Cc3ccc(Cl)cc3Sc3ccc(F)cc32)CC1` (centres undefined) reads 16.4 µM (active).
As for `CC(C)(C)C(=O)c1c(N)[nH]c(C(=O)c2ccccc2)c1-c1ccc(F)cc1`, the “activity change, negative = cytotoxicity” value was -12.2%.
For `O=C(NN1C(=O)C2C(C1=O)C1C=CC2C12CC2)c1ccccc1Cl` (centres undefined), the “activity change, negative = cytotoxicity” value is 13.1%.
`CCCC1=Nc2cc(C(=O)NCc3ccco3)ccc2Sc2ccccc21`: the Potency is 4.11 µM (active).
As to `CC(C)[C@H](NC(=O)c1ccccc1F)C(=O)Nc1cccc(S(=O)(=O)N2CCOCC2)c1`, the “activity change, negative = cytotoxicity” value was -24.2%.
Consider `COc1ccc(C(=O)N(C)Cc2ccc(OC)c(OC)c2OC)cc1S(=O)(=O)N1CCOCC1`, for which the “activity change, negative = cytotoxicity” value was -7.85%.
Take `Cc1cccc(N2CCN(Cc3c(C)n(C)n(-c4ccccc4)c3=O)CC2)c1C`: the Potency was 18.4 µM (active).
Take `Cc1cccc(/C=N/NC(=O)CNc2cccc3ccccc23)n1`: the Potency was 14.6 µM (active).
For the molecule `CCc1nc2ccc(C(=O)N3CCN(c4cc(Cl)ccc4C)CC3)cc2nc1CC`, the “activity change, negative = cytotoxicity” value is 0%.
Same read-out and setting: the result for `CC(=O)Nc1ccc(NC(=O)c2cc3sccc3n2Cc2ccc(F)cc2)cc1` reads 0%; that for `Cn1c(NCc2cccnc2)nc2cc(-c3ccc(F)cc3)sc2c1=O`, -1.46%; that for `Cc1ccccc1S(=O)(=O)N1[C@@H](c2cccc(Cl)c2)C(C(=O)OC(C)(C)C)=CC[C@H]1c1ccc(Cl)cc1`, 0%.
Regarding `Nc1cccc(OCCCCCOc2cccc(N)c2)c1`, the “activity change, negative = cytotoxicity” value is -6.44%.
As for `CC(C)CCNC(=O)CSc1nc2ccccc2nc1Cc1ccc(Cl)cc1`, the “activity change, negative = cytotoxicity” value was 10.5%.
Consider `COc1cc(C)cc(CN2CCC(Cc3ccccc3)CC2)c1O`, for which the “activity change, negative = cytotoxicity” value is -10.3%.
With `O=c1[nH][nH]c2c1[C@H](c1ccc(Cl)cc1)O[C@H](CCc1ccccc1)C2`, the “activity change, negative = cytotoxicity” value was 3.7%.
In the case of `CCC(C(=O)Nc1cc(OC)ccc1OC)n1c(=O)c(C(F)(F)F)nc2ccccc21` (centres undefined), the “activity change, negative = cytotoxicity” value is -3.27%.
For `O=C(Cn1nc(C(F)(F)F)c2c1CCC2)NCc1ccc(F)cc1`, the Potency was 11.6 µM (active).
With `CCc1nnc(NC(=O)c2ccco2)s1`, the “activity change, negative = cytotoxicity” value is 27.7%.
In the case of `O=C(CN1CCN(c2ccc(F)cc2)CC1)Nc1ccccc1`, the “activity change, negative = cytotoxicity” value is -0.53%.
As to `COc1ccc(CCNC(=O)Nc2ccc3c(c2)c(=O)n(C)n3C)cc1OC`, the “activity change, negative = cytotoxicity” value was 2.68%.
Consider `O=C1OCC2=C1C(c1ccc(Cl)cc1)c1cc3c(cc1O2)OCO3` (centres undefined), for which the Potency is 23.1 µM (active).
Turning to `O=C(CCn1c(SCC(=O)c2ccccc2)nc2ccccc2c1=O)NCc1ccc(F)cc1`, the Potency was 7.31 µM (active).
Turning to `COC(=O)c1cnn(-c2ccc(C(=O)Nc3ccc(OC(F)(F)F)cc3)cc2)c1N`, the “activity change, negative = cytotoxicity” value was 1.13%.
